This is a sample that favours compounds with a hit; in the whole collection about 2.1% have one here.
miR-21 reporter = qHTS Assay for Modulators of miRNAs and/orActivators of miR-21; HeLa miR-21 FLuc reporter, luciferase, 48 h; Potency, µM (titrated, usually from 38.3 µM), usual class: activators; 340,000 tested, under 10 active;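 note: miR-21 action dims this reporter so a rising signal means less miR-21 action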
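HeLa cells endogenously expressing miR-21, stably carrying CMV-driven firefly luciferase with a downstream miR-21 binding site, 2000 cells/well. Titrations up to approximately 40 uM, 48 hours; luciferase luminescence read.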
A549 tox-1 = Nrf2 qHTS screen for inhibitors: counterscreen for cytotoxicity | A549 ARE-Fluc cells, CellTiter-Fluor viability, 18-24 h | Potency, µM (highest dose often 46 µM), usual class: inhibitors | 390,000 compounds, 0.16% hits
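A549 ARE-Fluc cells in 5% FBS OPTI-MEM, 5000 cells/well, rested 2 h then exposed to compounds in concentration-response for 18-24 h at 37 °C. Viability by CellTiter-Fluor fluorescence (Ex 405/Em 525) after 30 min; luciferase luminescence (BugLite, 15 min, RT) read afterwards.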
Glioma ERSR ind = qHTS for Inducers of the Endoplasmic Reticulum Stress Response (ERSR) in Human Glioma: qHTS; AID 602332, 2012; Potency, µM, most hits filed as activators; 420,000 compounds, 0.02% hits; U87-MG GRP78 promoter luciferase reporter, 16 h; note: series mostly up to about 76 µM; nearly all actives have a fitted effect of over 35% in size
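Stably transfected U87-MG human glioma cells carrying a GRP78-based luminescent sensor were seeded at 1000 cells/well, pin-dosed with compounds and incubated 16 h. Luciferase reagent was then added, and end-point luminescence was read after 10 min at room temperature.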
TSG101-PTAP inh = qHTS Assay for Iinhibitors of HIV-1 Budding by Blocking the Interaction of PTAP/TSG101; Tumor susceptibility gene 101 protein (Homo sapiens), Q99816; Fluorescence polarization, FITC-PTAP peptide / Tsg101 binding; Potency, µM (highest dose often 115 µM), usual class: inhibitors; 340,000 tested, under 10 active; AID 493005, 2010; active = well fitted inhibition curve with a large enough effect in the main read-out, with a control signal flat, not every such curve was filed as active; inconclusive = small, poorly fitted or top-dose-only effect, or effect the other way, or a change in a side signal; inactive = no such curve, though single readings can be large or run the other way
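Steps: Tsg101 binding domain dispensed (10 uM final), compounds pinned in DMSO, FITC-labeled PTAP-motif peptide added (50 nM final); after 20 min binding at room temperature, polarization measured.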
Nrf2 block = Nrf2 qHTS screen for inhibitors. A549 ARE-Fluc reporter, luciferase luminescence, 18-24 h. 360,000 compounds, 2.1% hits. AID 504444, 2011. Potency, µM (titrated, usually from 46 µM), actives largely listed as inhibitors; note: nearly all actives have a fitted effect of over 60% in size
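Nrf2 function is reported as luminescence of an ARE-controlled luciferase in A549 cells. Compounds were tested at several concentrations, and a CellTiter-Fluor read on the same wells flagged cytotoxicity.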
Nrf2 ARE act = qHTS of Nrf2 Activators; 410,000 compounds, 0.31% hits; AREc32 ARE-luciferase reporter (MCF7-derived line), luminescence, 24 h; Potency, µM (top dose mostly 46.1 µM), actives largely listed as activators; note: nearly all actives have a fitted effect of over 65% in size
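Cells of the AREc32 ARE-luciferase line are plated in OPTI-MEM containing 5% FBS and left overnight at 37 deg C. Compounds are pinned in, incubation continues 24 hr, and firefly luciferase signal is then measured.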
FLuc enzyme inh = Nrf2 qHTS screen for inhibitors: Purified Fluc Biochemical Counterscreen for Hit Validation | shares compounds with Nrf2 block | Potency, µM (doses to about 57.5 µM), usual class: inhibitors | purified firefly luciferase, luminescence inhibition | 1,400 compounds, 4% hits; note: nearly all actives have a fitted effect of over 65% in size
Target sequence (P08659 whole entry, looked up): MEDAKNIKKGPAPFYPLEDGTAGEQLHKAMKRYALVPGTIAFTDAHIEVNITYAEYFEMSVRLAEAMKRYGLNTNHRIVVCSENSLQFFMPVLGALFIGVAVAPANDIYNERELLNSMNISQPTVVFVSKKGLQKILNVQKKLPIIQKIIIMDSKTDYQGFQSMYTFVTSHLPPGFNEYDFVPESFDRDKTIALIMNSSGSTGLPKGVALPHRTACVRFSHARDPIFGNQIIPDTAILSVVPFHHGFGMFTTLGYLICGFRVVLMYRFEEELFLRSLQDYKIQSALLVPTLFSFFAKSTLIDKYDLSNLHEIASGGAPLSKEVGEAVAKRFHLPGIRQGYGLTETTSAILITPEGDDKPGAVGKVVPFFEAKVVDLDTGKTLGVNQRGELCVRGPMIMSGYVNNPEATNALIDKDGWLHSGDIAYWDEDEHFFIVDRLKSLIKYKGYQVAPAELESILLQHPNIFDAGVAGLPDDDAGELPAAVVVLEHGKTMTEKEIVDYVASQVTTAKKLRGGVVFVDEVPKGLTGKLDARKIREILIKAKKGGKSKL
A549 tox-2 = Nrf2 qHTS screen for inhibitors: A549 ARE-Fluc Cytotoxicity Counterscreen for Hit Validation; A549 ARE-Fluc cells, cytotoxicity counterscreen; AID 720523, 2013; shares compounds with Nrf2 block; Potency, µM (series often up to 46.1 µM), usual class: inhibitors; 1,400 compounds, 2% hits;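 note: cells exposed to compounds for 18 to 24 hours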
ARE-Fluc inh = Nrf2 qHTS screen for inhibitors: Nrf2 A549 ARE-Fluc Confirmation Assay for Hit Validation; Potency, µM (series often up to 46.1 µM), actives largely listed as inhibitors; 1,400 compounds, 74% hits; A549 ARE-firefly luciferase reporter, luminescence; shares compounds with Nrf2 block; note: nearly all actives have a fitted effect of over 65% in size
Of the large screens only hits and unclear results are named; the others gave an inactive call (follow-up assays come after a bar, where shown). Unless noted, calls come from the whole dose curve; as a rule, active = well fitted curve in the direction sought with a large enough effect; inconclusive = small, poorly fitted or top-dose-only effect, or another doubt; inactive = no such curve, though single readings can be large; an effect the other way counts as inactive or inconclusive.

CC(C)c1ccc(-n2c(-c3ccccc3)c[n+]3c2CCc2ccccc2-3)cc1	A549 tox-1 10µM, Nrf2 block 2.1µM | FLuc enzyme inh inactive | A549 tox-2 inconclusive | ARE-Fluc inh 2.6µM
O=C(Nc1nccs1)[C@@H]1CC=C[C@@H]2CCN(C3CC3)C(=O)[C@@H]21	none (no result: miR-21 reporter, A549 tox-1, TSG101-PTAP inh, Nrf2 block, Nrf2 ARE act)
CCC(C)NC(=O)C1CCN(C(=O)c2cc3sccc3n2Cc2ccc(Cl)cc2)CC1 (stereo not given)	miR-21 reporter inconclusive, A549 tox-1 inconclusive, Nrf2 block 2.3µM (no result: TSG101-PTAP inh) | FLuc enzyme inh inactive | A549 tox-2 inconclusive | ARE-Fluc inh 6.5µM
COc1ccc(-c2nc3ccc(Cl)cc3c(=O)n2Cc2ccccc2)cc1COc1ccc(NC(C)=O)cc1	none (no result: miR-21 reporter, Glioma ERSR ind, TSG101-PTAP inh, Nrf2 ARE act)
COc1ccc(-c2c[n+]3c(n2-c2ccccc2)SCC3)cc1	Nrf2 block 2.1µM | FLuc enzyme inh inactive | A549 tox-2 inactive | ARE-Fluc inh 7.3µM
COc1ccccc1-n1c(-c2ccccc2)c[n+]2c1CCc1ccccc1-2	miR-21 reporter inconclusive, A549 tox-1 inconclusive, Nrf2 block 3.7µM | FLuc enzyme inh inactive | A549 tox-2 inactive | ARE-Fluc inh 8.2µM
Cc1c(/C=C/c2ccnc3ccccc23)ccc(N(C)C)c1C	none (no result: miR-21 reporter, A549 tox-1, TSG101-PTAP inh, Nrf2 block, Nrf2 ARE act) | FLuc enzyme inh inactive | A549 tox-2 inactive | ARE-Fluc inh inconclusive
O=C(Nc1c(Cl)cc([N+](=O)[O-])cc1Cl)c1cc(Cl)cc(Cl)c1O	A549 tox-1 inconclusive, Nrf2 block inconclusive (no result: miR-21 reporter, TSG101-PTAP inh, Nrf2 ARE act)
COc1ccc(NC(=O)CSc2cn(CCNC(=O)c3ccc(OC)cc3)c3ccccc23)cc1	miR-21 reporter inconclusive (no result: TSG101-PTAP inh)
O=C(c1cccc(S(=O)(=O)N2CCN(c3ccc(F)cc3)CC2)c1)N1CCCC(C(F)(F)F)C1 (stereo not given)	Nrf2 block 4.6µM (no result: miR-21 reporter) | FLuc enzyme inh inactive | A549 tox-2 inactive | ARE-Fluc inh 5.2µM
O=C1CCc2cc(S(=O)(=O)Nc3cc(F)cc(Cl)c3)c(F)cc2N1	A549 tox-1 inconclusive (no result: miR-21 reporter, Glioma ERSR ind, TSG101-PTAP inh, Nrf2 ARE act)
Cc1ccc(-c2c[n+]3c(n2-c2ccccc2)SCC3)cc1	miR-21 reporter inconclusive, Nrf2 block 2.3µM | FLuc enzyme inh inactive | A549 tox-2 inactive | ARE-Fluc inh 10µM
c1ccc2c(CCc3c[nH]c4ccccc34)ccnc2c1	none (no result: miR-21 reporter, A549 tox-1, TSG101-PTAP inh, Nrf2 block, Nrf2 ARE act)
Cc1cccc(C)c1NC(=O)CN(C)C(=O)c1cccc(S(=O)(=O)N2CCN(c3ccc(F)cc3)CC2)c1	A549 tox-1 inconclusive, Nrf2 block 5.2µM (no result: miR-21 reporter) | FLuc enzyme inh inactive | A549 tox-2 inactive | ARE-Fluc inh 9.2µM
O=[N+]([O-])c1ccc(/C=N/Nc2nc(-c3ccccc3)c3cc(Br)ccc3n2)o1	none
COCCNC(=O)C1CCN(C(=O)c2cc3sccc3n2Cc2ccc(Cl)cc2)CC1	miR-21 reporter inconclusive, A549 tox-1 inconclusive, Nrf2 block 8.2µM (no result: TSG101-PTAP inh) | FLuc enzyme inh inactive | A549 tox-2 inactive | ARE-Fluc inh 5.8µM
O=[N+]([O-])c1ccc(C[n+]2cccc3c4ccccc4ccc32)cc1	miR-21 reporter inconclusive, A549 tox-1 inconclusive, Nrf2 block 3.7µM | FLuc enzyme inh inactive | A549 tox-2 inactive | ARE-Fluc inh 3.7µM
CN(CCOc1ccc(Cl)cc1)C(=O)c1cccc(S(=O)(=O)N2CCN(c3ccc(F)cc3)CC2)c1	Nrf2 block 4.1µM (no result: miR-21 reporter) | FLuc enzyme inh inactive | A549 tox-2 inactive | ARE-Fluc inh 4.1µM
C(=C\c1ccccn1)/c1ccccc1	none (no result: miR-21 reporter, A549 tox-1, TSG101-PTAP inh, Nrf2 block, Nrf2 ARE act) | FLuc enzyme inh inactive | A549 tox-2 inactive | ARE-Fluc inh 10µM
CCC1Cc2cc(O)ccc2C2=C1c1ccc(O)cc1CC2CC (stereo not given)	none (no result: miR-21 reporter, A549 tox-1, TSG101-PTAP inh, Nrf2 block, Nrf2 ARE act)
COc1ccc(CCN(C)C(=O)c2cccc(S(=O)(=O)N3CCN(c4ccc(F)cc4)CC3)c2)cc1OC	Nrf2 block 7.3µM (no result: miR-21 reporter) | FLuc enzyme inh inactive | A549 tox-2 inactive | ARE-Fluc inh 5.2µM
CC(=O)c1ccc(F)c(-c2cc(C)cc3c2OC(CNC(=O)c2cccnc2)C3)c1 (stereo not given)	none (no result: miR-21 reporter, A549 tox-1, TSG101-PTAP inh, Nrf2 block, Nrf2 ARE act)
CCN(CC)c1ccc(/C=C/c2ccnc3ccccc23)cc1	none (no result: miR-21 reporter, A549 tox-1, TSG101-PTAP inh, Nrf2 block, Nrf2 ARE act) | FLuc enzyme inh inconclusive | A549 tox-2 inactive | ARE-Fluc inh 15µM
CN(Cc1ccco1)C(=O)c1cc(NC(=O)C2CCC2)c2c(c1)nc(-c1ccncc1)n2C	none (no result: miR-21 reporter, A549 tox-1, TSG101-PTAP inh, Nrf2 block, Nrf2 ARE act)
CC(C)Cn1c(C(C)C)nc([N+](=O)[O-])c1S(=O)(=O)c1ccc(F)cc1	A549 tox-1 inconclusive, Nrf2 block 9.2µM, Nrf2 ARE act 22µM | FLuc enzyme inh inactive | A549 tox-2 inactive | ARE-Fluc inh inactive
Cc1ncc2c(c1CNC(=O)c1ccccc1F)CCN(C(=O)c1ccc3c(c1)OCCO3)C2	none (no result: miR-21 reporter, A549 tox-1, TSG101-PTAP inh, Nrf2 block, Nrf2 ARE act)
Cc1ccc(-c2nc(CSCC(=O)N3CCN(C(=O)c4ccco4)CC3)c(C)o2)cc1	none
Clc1ccc(/C=C/c2ccnc3ccccc23)c(Cl)c1	none (no result: miR-21 reporter, A549 tox-1, TSG101-PTAP inh, Nrf2 block, Nrf2 ARE act) | FLuc enzyme inh inconclusive | A549 tox-2 inactive | ARE-Fluc inh inconclusive
COc1ccccc1CN1CCC2(CCC(CNC(=O)c3ccccc3N(C)C)O2)CC1 (stereo not given)	none (no result: miR-21 reporter, A549 tox-1, TSG101-PTAP inh, Nrf2 block, Nrf2 ARE act)

From PubChem
